Laboratory results taken from PubChem BioAssay (Tox21).
Several values for one entry are separate records, joined by “and”; a condition that tells them apart may be missing. Equal values may be shown once. Where a structure was tested more than once in an assay, its records may differ in their call. Activity calls are given as the source filed them. A call without a number means that no potency is given here. Unless noted, calls follow the shape of the dose curve; as a rule, active = well fitted curve in the direction sought with a large enough effect in the repeat runs; inconclusive = weak or mixed curves; inactive = no such curve, though single readings can be large; an effect the other way counts as inactive or inconclusive.

Columns and labels:
[1] = qHTS assay to identify small molecule antagonists of the glucocorticoid receptor (GR) signaling pathway - cell viability counter screen (AID 720693); also: nearly all actives have a fitted effect of over 55% in size; also: potency is read from the fitted curve at half-maximal effect
[2] = qHTS assay for identifying genotoxic compounds that show differential cytotoxicity against isogenic chicken DT40 cell lines with known DNA damage response pathways - wild type cell line (AID 743012); also: nearly all actives have a fitted effect of over 60% in size; also: potency is read from the fitted curve at half-maximal effect
Summary of the method: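 Using parental DT40 (300 cells/well), compounds delivered in DMSO incubate 40 h at 37 C/5% CO2. CellTiter-Glo reagent then stands 30 min at room temperature, and luminescence gives cell viability.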

[3] = qHTS assay for identifying genotoxic compounds that show differential cytotoxicity against isogenic chicken DT40 cell lines with known DNA damage response pathways - Rad54/Ku70 mutant cell line (AID 743015); also: nearly all actives have a fitted effect of over 60% in size; also: potency is read from the fitted curve at half-maximal effect
[4] = qHTS assay to identify small molecule antagonists of the androgen receptor (AR) signaling pathway - cell viability counter screen (AID 743033; also: nearly all actives have a fitted effect of over 45% in size; also: potency is read from the fitted curve at half-maximal effect)
[5] = target: Androgen receptor (Homo sapiens) (UniProt P10275); experiment: qHTS assay to identify small molecule antagonists of the androgen receptor (AR) signaling pathway (AID 743035; active = well fitted inhibition curve with a large enough effect in the signal ratio in the repeat runs, not every such curve was filed as active; inconclusive = weak or mixed curves, or effect the other way; inactive = no such curve, though single readings can be large or run the other way; the % refers to the signal ratio)
Androgen receptor (Homo sapiens), sequence (P10275 whole entry, looked up): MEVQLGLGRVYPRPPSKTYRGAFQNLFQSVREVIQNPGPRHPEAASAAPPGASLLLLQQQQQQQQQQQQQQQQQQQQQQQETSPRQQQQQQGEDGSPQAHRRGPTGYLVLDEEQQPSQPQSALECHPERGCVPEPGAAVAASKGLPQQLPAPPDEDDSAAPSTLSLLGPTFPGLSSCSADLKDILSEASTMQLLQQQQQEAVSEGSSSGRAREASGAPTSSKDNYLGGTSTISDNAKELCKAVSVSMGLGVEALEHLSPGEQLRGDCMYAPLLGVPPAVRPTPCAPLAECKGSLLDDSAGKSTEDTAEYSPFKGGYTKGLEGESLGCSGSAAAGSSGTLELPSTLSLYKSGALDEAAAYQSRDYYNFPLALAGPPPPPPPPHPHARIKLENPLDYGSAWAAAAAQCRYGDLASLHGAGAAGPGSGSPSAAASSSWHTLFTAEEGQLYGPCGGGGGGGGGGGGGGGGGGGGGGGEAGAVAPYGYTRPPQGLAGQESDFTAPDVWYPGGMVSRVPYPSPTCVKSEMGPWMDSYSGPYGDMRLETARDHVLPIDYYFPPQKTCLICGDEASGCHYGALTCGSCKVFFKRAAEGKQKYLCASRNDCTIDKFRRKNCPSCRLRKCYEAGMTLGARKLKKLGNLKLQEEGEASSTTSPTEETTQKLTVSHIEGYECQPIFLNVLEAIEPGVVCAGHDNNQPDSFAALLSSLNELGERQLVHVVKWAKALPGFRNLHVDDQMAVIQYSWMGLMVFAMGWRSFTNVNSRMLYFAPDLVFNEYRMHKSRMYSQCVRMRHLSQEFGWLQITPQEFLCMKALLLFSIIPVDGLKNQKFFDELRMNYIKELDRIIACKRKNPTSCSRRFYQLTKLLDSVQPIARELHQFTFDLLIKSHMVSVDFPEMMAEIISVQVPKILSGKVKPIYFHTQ
Summary of the method: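 Using qHTS, AR-UAS-bla GripTite HEK293 cells received compound, then R1881, and were cultured 16 h at 37C/5% CO2 before a 2 h room-temperature LiveBLAzer B/G FRET substrate step and fluorescence measurement.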

[6] = target: Androgen receptor (Homo sapiens) (UniProt P10275); experiment: qHTS assay to identify small molecule agonists of the androgen receptor (AR) signaling pathway using the MDA cell line (AID 743040; also: nearly all actives have a fitted effect of over 20% in size)
Summary of the method: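 MDA-kb2 breast carcinoma cells stably carrying an MMTV-driven luciferase reporter (AR- and GR-responsive) were seeded and held 5 h at 37C, 0% CO2, then exposed to compounds in DMSO for 16 h. Luminescence was read 30 min after ONE-Glo addition.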

[7] = target: Androgen receptor (Homo sapiens) (UniProt P10275); experiment: qHTS assay to identify small molecule antagonists of the androgen receptor (AR) signaling pathway using the MDA cell line (AID 743042; also: nearly all actives have a fitted effect of over 55% in size; also: potency is read from the fitted curve at half-maximal effect)
Summary of the method: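 MDA-kb2 cells (human breast carcinoma, stably carrying an MMTV-luciferase reporter responsive to AR and GR) were plated at 3,000 cells/well and preincubated 5 hr at 37C, then given compound plus R1881 agonist for 16 h. ONE-Glo luminescence was read.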

[8] = qHTS assay to identify small molecule antagonists of the thyroid receptor (TR) signaling pathway - cell viability counter screen (AID 743064); also: nearly all actives have a fitted effect of over 50% in size; also: potency is read from the fitted curve at half-maximal effect
Summary of the method: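 GH3.TRE-Luc cells, 4 h pre-plating; cpd + T3 1 nM final; 37 °C 23.5 h; CellTiter-Fluor 30 min; fluorescence read.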

[9] = qHTS assay to identify small molecule antagonists of the thyroid receptor (TR) signaling pathway (AID 743065); also: nearly all actives have a fitted effect of over 55% in size; also: potency is read from the fitted curve at half-maximal effect
Summary of the method: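 GH3.TRE-Luc rat pituitary cells carrying two TR response elements driving luciferase were plated for 4 h, given compound plus 1 nM T3 (final), and incubated 23.5 h at 37 C. ONE-Glo luminescence measured reporter inhibition; CellTiter-Fluor fluorescence tracked cytotoxicity.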

[10] = tested on: thyroid hormone receptor (rat, GH3 cells); experiment: qHTS assay to identify small molecule agonists of the thyroid receptor (TR) signaling pathway (AID 743066; calls by dose curve; also: potency is read from the fitted curve at half-maximal effect)
[11] = qHTS assay to identify small molecule antagonists of the estrogen receptor alpha (ER-alpha) signaling pathway - cell viability counter screen (AID 743074; calls by dose curve; also: nearly all actives have a fitted effect of over 45% in size; also: potency is read from the fitted curve at half-maximal effect)
[12] = target: Aromatase (Homo sapiens) (UniProt P11511); experiment: qHTS assay to identify aromatase inhibitors (AID 743083); also: nearly all actives have a fitted effect of over 55% in size; also: potency is read from the fitted curve at half-maximal effect
Aromatase (Homo sapiens), sequence (P11511 whole entry, looked up): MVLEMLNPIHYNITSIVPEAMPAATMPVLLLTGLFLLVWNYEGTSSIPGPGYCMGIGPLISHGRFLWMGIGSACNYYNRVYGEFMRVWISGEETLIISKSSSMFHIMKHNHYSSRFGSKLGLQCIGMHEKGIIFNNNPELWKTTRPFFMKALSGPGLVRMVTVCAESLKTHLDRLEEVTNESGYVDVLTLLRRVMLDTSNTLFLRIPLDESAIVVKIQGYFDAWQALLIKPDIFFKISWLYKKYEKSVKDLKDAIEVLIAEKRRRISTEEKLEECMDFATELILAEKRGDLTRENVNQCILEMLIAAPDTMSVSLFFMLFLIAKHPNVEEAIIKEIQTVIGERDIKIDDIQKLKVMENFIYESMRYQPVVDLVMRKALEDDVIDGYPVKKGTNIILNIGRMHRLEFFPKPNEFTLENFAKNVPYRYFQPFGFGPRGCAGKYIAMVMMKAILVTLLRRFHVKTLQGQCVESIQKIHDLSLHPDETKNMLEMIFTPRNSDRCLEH

[13] = qHTS assay to identify aromatase inhibitors - cell viability counter screen (AID 743084); also: potency is read from the fitted curve at half-maximal effect
[14] = qHTS assay for identifying genotoxic compounds that show differential cytotoxicity against isogenic chicken DT40 cell lines with known DNA damage response pathways - Rev3 mutant cell line (AID 743014); also: nearly all actives have a fitted effect of over 55% in size; also: potency is read from the fitted curve at half-maximal effect
[15] = qHTS assay to identify small molecule antagonists of the androgen receptor (AR) signaling pathway using the MDA cell line - cell viability counter screen (AID 743041; also: nearly all actives have a fitted effect of over 45% in size; also: potency is read from the fitted curve at half-maximal effect)
Summary of the method: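 MDA-kb2 AR-luc human breast carcinoma cells (MMTV-luciferase, AR/GR responsive) were treated with compounds plus R1881 agonist for 16 h at 37 °C. Viability was read as CellTiter-Fluor fluorescence in the same wells as the reporter assay.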

[16] = target: Estrogen receptor (Homo sapiens) (UniProt P03372); experiment: qHTS assay to identify small molecule agonists of the estrogen receptor alpha (ER-alpha) signaling pathway (AID 743075; calls by dose curve; also: potency is read from the fitted curve at half-maximal effect); conditions: HEK293 ER-alpha-UAS-bla, beta-lactamase FRET ratio, 18 h; activation: at 70.1 µM (top of the series)
Estrogen receptor (Homo sapiens), sequence (P03372 whole entry, looked up): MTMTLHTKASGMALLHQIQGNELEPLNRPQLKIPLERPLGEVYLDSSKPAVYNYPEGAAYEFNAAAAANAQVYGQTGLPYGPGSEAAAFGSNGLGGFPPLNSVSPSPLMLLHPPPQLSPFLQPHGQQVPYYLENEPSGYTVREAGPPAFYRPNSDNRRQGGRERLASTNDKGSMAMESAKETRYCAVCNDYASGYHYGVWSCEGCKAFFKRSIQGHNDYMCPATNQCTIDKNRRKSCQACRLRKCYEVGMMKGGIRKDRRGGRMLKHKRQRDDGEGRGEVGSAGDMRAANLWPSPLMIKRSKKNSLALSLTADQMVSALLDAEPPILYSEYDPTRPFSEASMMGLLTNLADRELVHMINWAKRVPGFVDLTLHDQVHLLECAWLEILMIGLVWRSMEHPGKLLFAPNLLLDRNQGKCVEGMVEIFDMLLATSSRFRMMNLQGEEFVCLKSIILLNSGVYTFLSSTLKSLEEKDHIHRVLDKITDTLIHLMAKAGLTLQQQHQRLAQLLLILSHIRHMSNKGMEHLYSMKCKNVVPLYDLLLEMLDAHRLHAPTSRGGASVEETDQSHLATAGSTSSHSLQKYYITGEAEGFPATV

[17] = qHTS assay to identify small molecule antagonists of the estrogen receptor alpha (ER-alpha) signaling pathway using the BG1 cell line - cell viability counter screen (AID 743081);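 also: compound given together with 17beta-estradiol as the ER stimulus; nearly all actives have a fitted effect of over 45% in size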; also: potency is read from the fitted curve at half-maximal effect
[18] = target: Estrogen receptor (Homo sapiens) (UniProt P03372); experiment: qHTS assay to identify small molecule antagonists of the estrogen receptor alpha (ER-alpha) signaling pathway (AID 743069; active = well fitted curve in the direction sought with a large enough effect in the signal ratio in the repeat runs, not every such curve was filed as active; inconclusive = weak or mixed curves, or effect the other way; inactive = no such curve, though single readings can be large or run the other way; the % refers to the signal ratio; also: potency is read from the fitted curve at half-maximal effect)
Summary of the method: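 HEK293 cells stably carrying an ER-alpha-UAS-bla beta-lactamase reporter were pre-cultured overnight in 2% charcoal-stripped FBS medium. Test compounds in DMSO were added together with 17beta-estradiol for 18 hr at 37C. Read-out was fluorescence after 2 hr with LiveBLAzer B/G FRET substrate at room temperature.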

[19] = qHTS assay to identify small molecule antagonists of the estrogen receptor alpha (ER-alpha) signaling pathway using the BG1 cell line (AID 743080; calls by dose curve;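 also: BG1 cells stimulated with 17beta-estradiol alongside compound; nearly all actives have a fitted effect of over 25% in size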; also: potency is read from the fitted curve at half-maximal effect)
Summary of the method: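 Seeding, 24 h rest, compound transfer from DMSO, 17beta-estradiol addition, 21.5 h incubation, CellTiter-Fluor (30 min, 37 C), then ONE-Glo (30 min, room temperature): this sequence was run on BG1-Luc-4E2 reporter cells.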

[20] = target: Estrogen receptor (Homo sapiens) (UniProt P03372); experiment: qHTS assay to identify small molecule agonists of the estrogen receptor alpha (ER-alpha) signaling pathway using the BG1 cell line (AID 743079); conditions: BG1Luc4E2 cells, ERE-luciferase agonist, 22 h; also: nearly all actives have a fitted effect of over 20% in size; also: potency is read from the fitted curve at half-maximal effect

CC(C)(C)CC(C)(C)c1ccc(O)c(Cc2ccc(Cl)cc2Cl)c1
Potency [1]: 10.7 µM (active)
Potency [2]: 26.6 µM (active)
Potency [3]: 26.6 µM (active)
Potency [4]: inactive
Potency [5]: inactive
Potency [6]: inactive
Potency [7]: inactive
Potency [8]: 6.68 µM (active)
Potency [9]: 6.68 µM (active)
Potency [10]: 2.11 µM (active)
Potency [11]: 23.9 µM (active)
Potency [12]: inactive
Potency [13]: inactive

N=C1N=C(N)c2cc3ccccc3cc21
Potency [1]: 21.9 µM (active)
Potency [2]: 9.69 µM (active)
Potency [14]: 27.3 µM (active)
Potency [3]: 27.3 µM (active)
Potency [8]: 12.9 µM (active)
Potency [9]: 13.7 µM (active)
Potency [10]: inactive
Potency [12]: 19.9 µM (active)
Potency [13]: 61.1 µM (active)

CC(C)(C)CC(C)(C)c1ccc(OCCOCC[N+](C)(C)Cc2ccccc2)cc1
Potency [1]: 19.5 µM (active)
Potency [2]: 668 nM (active) and 1.53 µM (active)
Potency [14]: 841 nM (active) and 968 nM (active)
Potency [4]: 21.3 µM (active) and 7.75 µM (active)
Potency [15]: 24.8 µM (active) and 38.5 µM (active)
Potency [8]: 16.8 µM (active) and 13.7 µM (active)
Potency [9]: 16.8 µM (active) and 13.7 µM (active)
Potency [11]: 19 µM (active) and 19.5 µM (active)
Potency [16]: inactive
Potency [17]: inactive and 61.1 µM (active)
Potency [12]: 23.7 µM (active) and 12.2 µM (active)
Potency [13]: 23.7 µM (active) and 24.3 µM (active)

Oc1ccc(C2(c3ccc(O)cc3)CC3CC2C2CCCC32)cc1 (stereo unspecified)
Potency [1]: inactive
Potency [2]: inactive
Potency [14]: inactive
Potency [4]: 47 µM (active)
Potency [6]: inactive
Potency [8]: 26.2 µM (active)
Potency [9]: 29.4 µM (active)
Potency [10]: inactive
Potency [18]: 0.0592 µM [inconclusive] (active)
Potency [19]: 1.31 µM (active)
Potency [17]: inactive
Potency [12]: 1.86 µM (active)
Potency [13]: 33 µM (active)

Cc1onc(-c2ccccc2Cl)c1C(=O)N[C@@H]1C(=O)N2[C@@H]1SC(C)(C)[C@@H]2C(=O)O
Potency [1]: inactive
Potency [2]: inactive
Potency [14]: inactive
Potency [3]: inactive
Potency [15]: inactive
Potency [18]: inactive
Potency [11]: inactive
Potency [16]: inactive
activation ([20]; at 32.5 µM (top of the series)): -4.31% (inactive)
Potency [19]: inactive
Potency [17]: inactive
Potency [12]: inactive
Potency [13]: inactive

COc1ccc(C(=O)/C(Br)=C\C(=O)O)cc1
Potency [1]: inactive
Potency [2]: inactive and 3.86 µM (active)
Potency [3]: 6.11 µM (active)
Potency [4]: inactive
Potency [6]: inactive
Potency [7]: 23.7 µM (active) and 30.6 µM (active)
Potency [8]: 21.7 µM (active)
Potency [10]: inactive
Potency [11]: inactive
Potency [16]: inactive
activation ([20]; at 70.3 µM (top of the series)): 0.472% (inactive)
Potency [17]: inactive
Potency [12]: 48.6 µM (active)
Potency [13]: 17.2 µM (active)

CC(=O)OCC(C)OC(C)=O (stereo unspecified)
Potency [1]: inactive
Potency [2]: inactive
Potency [14]: inactive
Potency [4]: inactive
Potency [8]: inactive
Potency [9]: inactive
Potency [10]: inactive
Potency [18]: inactive
Potency [11]: inactive
Potency [16]: inactive
activation ([20]; at 70.3 µM (top of the series)): 5.73% (inactive)
Potency [19]: inactive
Potency [17]: inactive
Potency [12]: inactive
Potency [13]: inactive

CCCCCCCC/C=C\CCCCCCCCOCCO
Potency [1]: 31.9 µM (active)
Potency [2]: 5.62 µM (active)
Potency [3]: 8.91 µM (active)
Potency [4]: 22.6 µM (active)
Potency [8]: 25.1 µM (active)
Potency [9]: 11.2 µM (active)
Potency [10]: inactive
Potency [18]: 9 µM [inconclusive] (active)
Potency [11]: 56.8 µM (active)
Potency [19]: 10 µM (active)
Potency [17]: 39.8 µM (active)
Potency [12]: 35.5 µM (active)
Potency [13]: 79.4 µM (active)

O=C(O)c1ccc(Cl)c(Cl)c1
Potency [1]: inactive
Potency [2]: inactive
Potency [14]: inactive
Potency [4]: inactive
Potency [5]: inactive
Potency [6]: inactive
Potency [15]: inactive
Potency [8]: inactive
Potency [9]: inactive
Potency [10]: inactive
Potency [11]: inactive
Potency [16]: inactive
activation ([20]; at 70.3 µM (top of the series)): -5.68% (inactive)
Potency [19]: inactive
Potency [17]: inactive
Potency [12]: inactive
Potency [13]: inactive

CCCCCCCCCCCCCCCCCC[N+](C)(C)Cc1ccccc1
Potency [1]: 19.7 µM (active)
Potency [2]: 0.978 µM (active)
Potency [14]: 0.777 µM (active)
Potency [4]: 19.7 µM (active)
Potency [6]: inactive
Potency [7]: 12.3 µM (active)
Potency [8]: 11 µM (active)
Potency [9]: 7.77 µM (active)
Potency [10]: inactive
Potency [11]: 22.1 µM (active)
Potency [12]: 21.9 µM (active)
Potency [13]: 49 µM (active)

CCCN(CCC)C(=O)C(CCC(=O)OCCCN1CCN(CCOC(=O)Cc2c(C)n(C(=O)c3ccc(Cl)cc3)c3ccc(OC)cc23)CC1)NC(=O)c1ccccc1 (stereo unspecified)
Potency [1]: inactive
Potency [2]: 23.7 µM (active)
Potency [14]: 26.6 µM (active)
Potency [4]: inactive
Potency [6]: inactive
Potency [15]: inactive
Potency [8]: 13.3 µM (active)
Potency [9]: 26.6 µM (active)
Potency [11]: inactive
Potency [16]: 7.56 µM [activator] (active)
Potency [20]: 0.211 µM (active)
Potency [19]: inactive
Potency [17]: inactive

CC[C@@]1(O)C(=O)OCc2c1cc1n(c2=O)Cc2cc3c(CN(C)C)c(O)ccc3nc2-1
Potency [1]: inactive
Potency [2]: 1.33 µM (active)
Potency [14]: 1.19 µM (active)
Potency [3]: 0.841 µM (active)
Potency [9]: 2.37 µM (active)
Potency [10]: inactive
Potency [18]: 12 µM [inconclusive] (active)
Potency [11]: inactive
Potency [16]: inactive
Potency [19]: 7.5 µM (active)
Potency [12]: 5.31 µM (active)

OCCN1CCN(CC/C=C2/c3ccccc3Sc3ccc(C(F)(F)F)cc32)CC1
Potency [1]: inactive
Potency [2]: 9.44 µM (active)
Potency [4]: 19 µM (active)
Potency [6]: inactive
Potency [8]: 15 µM (active)
Potency [9]: 11.9 µM (active)
Potency [18]: inactive
Potency [16]: inactive
activation ([20]; at 70.3 µM (top of the series)): -29.2% (inactive)
Potency [19]: inactive
Potency [17]: inactive
Potency [12]: inactive

CC(=O)SC[C@@H](Cc1ccccc1)C(=O)NCC(=O)OCc1ccccc1
Potency [1]: inactive
Potency [2]: inactive
Potency [4]: inactive
Potency [15]: inactive
Potency [8]: inactive
Potency [9]: inactive
Potency [10]: inactive
Potency [18]: inactive
Potency [11]: inactive
Potency [16]: inactive
activation ([20]; at 32.5 µM (top of the series)): 3.92% (inactive)
Potency [19]: inactive
Potency [12]: inactive
Potency [13]: inactive
